Most compounds without a hit are left out; they make up all but 2.8% or so of the library.
NSD2 inh = NSD2 histone methyltransferase inhibitors, primary screen, biochemical, AlphaScreen, single concentration, set 2; inhibition, % at 12.5 µM; actives 0.54% (n = 310,000); NSD2 peptide methylation, 120 min; Histone-lysine N-methyltransferase NSD2 (Homo sapiens), O96028; in the data active = inhibition above about 50%
Target sequence (O96028 whole entry, looked up): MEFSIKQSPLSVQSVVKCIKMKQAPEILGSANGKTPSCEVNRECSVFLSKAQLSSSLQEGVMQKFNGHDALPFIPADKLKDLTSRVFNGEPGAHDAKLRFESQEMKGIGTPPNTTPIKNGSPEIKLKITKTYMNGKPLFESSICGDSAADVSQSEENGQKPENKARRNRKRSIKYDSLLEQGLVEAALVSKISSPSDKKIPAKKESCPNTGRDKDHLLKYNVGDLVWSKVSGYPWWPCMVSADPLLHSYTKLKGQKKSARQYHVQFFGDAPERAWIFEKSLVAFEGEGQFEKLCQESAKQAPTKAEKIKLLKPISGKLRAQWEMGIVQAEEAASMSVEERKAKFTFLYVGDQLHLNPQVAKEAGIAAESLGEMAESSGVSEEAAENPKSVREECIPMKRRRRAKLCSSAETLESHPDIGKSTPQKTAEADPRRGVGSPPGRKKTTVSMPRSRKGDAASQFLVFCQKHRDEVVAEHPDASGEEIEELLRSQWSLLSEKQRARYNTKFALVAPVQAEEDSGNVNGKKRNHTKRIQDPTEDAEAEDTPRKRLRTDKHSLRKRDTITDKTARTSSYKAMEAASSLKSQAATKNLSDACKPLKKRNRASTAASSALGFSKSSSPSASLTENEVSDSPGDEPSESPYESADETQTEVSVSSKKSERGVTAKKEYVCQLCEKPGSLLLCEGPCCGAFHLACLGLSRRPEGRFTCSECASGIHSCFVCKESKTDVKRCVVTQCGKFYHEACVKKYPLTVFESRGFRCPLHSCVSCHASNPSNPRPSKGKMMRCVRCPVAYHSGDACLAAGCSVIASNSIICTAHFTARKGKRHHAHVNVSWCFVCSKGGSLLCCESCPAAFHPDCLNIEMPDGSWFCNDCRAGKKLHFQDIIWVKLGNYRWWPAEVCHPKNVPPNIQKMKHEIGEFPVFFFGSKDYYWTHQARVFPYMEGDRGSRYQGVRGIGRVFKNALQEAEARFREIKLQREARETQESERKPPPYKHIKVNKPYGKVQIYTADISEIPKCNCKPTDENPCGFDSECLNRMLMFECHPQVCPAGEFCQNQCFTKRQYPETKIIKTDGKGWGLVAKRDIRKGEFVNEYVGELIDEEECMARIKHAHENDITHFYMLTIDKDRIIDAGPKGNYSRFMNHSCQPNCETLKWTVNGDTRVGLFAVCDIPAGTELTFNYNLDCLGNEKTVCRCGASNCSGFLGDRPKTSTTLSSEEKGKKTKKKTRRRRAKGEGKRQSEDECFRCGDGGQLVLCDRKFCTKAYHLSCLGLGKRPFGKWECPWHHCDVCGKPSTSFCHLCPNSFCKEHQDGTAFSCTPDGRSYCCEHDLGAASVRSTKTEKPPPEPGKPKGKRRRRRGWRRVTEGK
EBV LMP1 NFkB = EBV LMP1-driven NF-kappaB luciferase reporter inhibitors, primary screen, cell-based, luminescence, single point; actives 0.69% (n = 350,000); AID 504558, 2011; inhibition, % at 12.5 µM; LMP1-induced NF-kappaB luciferase reporter cells; in the data active = inhibition above about 41%; inconclusive = no clear call, values can overlap the other calls;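 note: 0% = neutral control wells and 100% = reference inhibitor control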
Shn3 inh set2 = reduction of Shn3 3'UTR firefly luciferase signal, primary screen, Schnurri-3 inhibitor project, cell-based, Clone20 osteoblasts, set 2 | Clone20 osteoblast Shn3 3'UTR firefly luciferase, 24 h | inhibition, % at 12.5 µM | actives 0.52% (n = 360,000) | AID 588674, 2011;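 active = mean inhibition of at least 75% with every replicate also reaching 75%; inconclusive = mean inhibition at least 75% but some replicate below; inactive = mean inhibition below 75%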;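 note: 0% = median of neutral control wells and 100% = pilot-screen positive control compound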
N-glyco inh = increase of ERlucT glycosylation luciferase signal, primary screen, N-linked glycosylation inhibitor project, D54 ERlucT cells, luminescence, set 2; D54 ERlucT glycosylation luciferase reporter, 24 h; percent of 100 nM tunicamycin response; reporter increase, % at 12.5 µM; actives 0.23% (n = 360,000); AID 588692, 2011;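 active = mean luciferase reporter signal, scaled so untreated is 0 and the glycosylation-blocking control 100, at or above a set limit in every replicate; inconclusive = mean reaches the limit but not every replicate does; inactive = mean below the limit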;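 note: luciferase carries N-glycosylation sites so blocking glycosylation raises the light; 0% = median of neutral control wells and 100% = median of 100 nM tunicamycin wells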
PAX8 inh HTS = inhibitors of PAX8-driven TPO luciferase reporter, primary screen, RMG-I cells, single concentration | SteadyGlo, 24 h | inhibition, % at 12.6 µM | actives 1.2% (n = 360,000) | AID 652154, 2013;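 active = mean replicate inhibition at least 60% with every replicate also reaching 60%; inconclusive = only one of the two criteria is met; inactive = mean below 60% and not all replicates reaching 60%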;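 note: luciferase light reporting Pax8 driven TPO promoter activity; plate controls were median of neutral control wells for no effect and mitoxantrone controls for full effect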
HIV Env fusion = inhibitors of HIV-1 Env-driven cell-cell fusion, primary screen, HeLa-JRFL effector, CEM21 target cells, luciferase. inhibition, % at 12.3 µM. actives 1.1% (n = 360,000);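 active = mean replicate inhibition score of at least 50 and every replicate individually at or above 50; inconclusive = only one of the two criteria met; inactive = mean below 50 and not all replicates reaching 50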;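 note: 0% = plate neutral controls and 100% = maraviroc near 300 nM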
* marks the source's active call; other numbers are inactive results; ? = inconclusive; · = no result shown; [ ] = remark or other dose.

SMILES	NSD2 inh	EBV LMP1 NFkB	Shn3 inh set2	N-glyco inh	PAX8 inh HTS	HIV Env fusion
COC(=O)[C@@H]1[C@@H](CO)[C@@H]2Cn3c(ccc(-c4ccccc4F)c3=O)[C@H]1N2Cc1ccccc1	·	·	·	·	9.9	·
O=[N+]([O-])c1ccc(N2CCCCCC2)c2nonc12	0.5	-12.9	10.7	1.9	-17.2	34.4
Cc1cccc(CN2CCN(c3ccc(Cl)cc3)CC2)c1	3.8	0.3	13.2	-2.8	9.5	7.5
CN(c1ccc(O)cc1)c1ccc([N+](=O)[O-])c2nonc12	52.9*	0.4	-0.3	1.3	8.1	-9.5
C[C@H]1O[C@@H](OC2CC[C@]3(C=O)[C@H]4CC[C@]5(C)[C@@H](C6=CC(=O)OC6)CC[C@]5(O)[C@@H]4CC[C@]3(O)C2)CC2OC(C)(C)OC21 (stereo partly specified)	·	64.7*	9.0	-17.8	108.4*	81.5*
c1ccc(CNCCc2c[nH]c3ccccc23)cc1	4.4	-102.9	-5.6	-3.9	7.2	15.2
N#Cc1cccc(-c2ccc([C@@H]3[C@H]4CN(C(=O)Cc5cccnc5)CCCCN4[C@H]3CO)cc2)c1	·	·	·	·	9.9	·
O=C(Cc1cccnc1)N1CCCCN2[C@H](CO)[C@@H](c3ccc(C#CC4(O)CCCC4)cc3)[C@H]2C1	·	·	·	·	-10.3	·
CC12CCC3C(CCC4(O)CC(O)CCC34C=O)C1(O)CCC2C1=CC(=O)OC1 (stereo unspecified)	-1.3	?	-20.6	-16.2	100.7*	-0.9
O=C(Cc1ccncc1)N1CCCCN2[C@H](CO)[C@@H](c3ccc(C#Cc4ccccc4F)cc3)[C@@H]2C1	·	·	·	·	18.9	·
O=C(O)[C@@H]1[C@@H](CO)[C@@H]2Cn3c(ccc(-c4cccnc4)c3=O)[C@H]1N2C(=O)Nc1cc(F)ccc1F	·	·	·	·	·	8.7[16.7 µM]
O=C(NC[C@H]1CC[C@@H]2NC[C@@H]2O1)C1CCCC1	·	·	·	·	14.4	-21.6[16.7 µM]
COC(=O)[C@@H]1[C@@H](CO)[C@@H]2Cn3c(ccc(-c4cccc(C(=O)N(C)C)c4)c3=O)[C@H]1N2CC1CC1	·	·	·	·	-8.9	·
CCc1ccc(CNCCc2c[nH]c3ccccc23)cc1	13.4	7.8	0.6	-1.1	-11.2	78.3*
CCN(CC)C(=O)c1ccc(NC(=O)Nc2ccccc2F)cc1	1.4	51.1*	17.2	-19.4	15.2	8.6
O=C(O)[C@H]1[C@H](CO)[C@H]2Cn3c(ccc(-c4cccnc4)c3=O)[C@@H]1N2S(=O)(=O)c1ccccc1F	·	·	·	·	-25.0	·
COc1cc(CNCCc2c[nH]c3ccccc23)cc(OC)c1	13.0	-0.5	23.5	-3.1	14.6	61.0*
C[C@H]1C[C@@H](C)C(=O)[C@@H]([C@H](O)CC2CC(=O)NC(=O)C2)C1	·	73.5*	90.1*	-23.0	·	·
COc1ccc(C#Cc2ccc([C@H]3[C@@H](CO)N4CCCCN(C(=O)Cc5ccccc5)C[C@@H]34)cc2)cc1	·	·	·	·	15.4	·
COC(=O)C[C@H]1CC[C@@H]2NC[C@H](O)COC[C@H]2O1	·	·	·	·	-29.0	-23.3[16.7 µM]
C[C@]12CCC3C(CCC4=CC(O)CC[C@@]43/C=N/O)C1(O)CCC2C1=CC(=O)OC1 (stereo partly specified)	-1.1	3.3	14.0	-17.0	109.2*	93.0*
O=C1CN=C(c2ccccc2)c2ccccc2N1Cc1ccc(C(F)(F)F)cc1	-9.3	3.2	27.0	-5.8	·	76.1*
CC(C)C(NC(=O)C(C(C)C)N(C)C)C(=O)N(C)C(C(=O)N1CCCC1C(=O)N1CCCC1C(=O)NCc1ccccc1)C(C)C (stereo unspecified)	-1.3	4.8	-15.2	8.8	75.6*	-3.0
CCCCN=C[C@]12CCC(O)CC1(O)CCC1[C@@H]2CC[C@]2(C)[C@H](C3C=CC(=O)O3)CCC12O (stereo partly specified)	0.9	2.1	-30.8	-16.8	107.2*	81.8*
CC=Cc1ccc2n(c1=O)C[C@H]1[C@H](CO)[C@@H](C(=O)O)[C@@H]2N1S(=O)(=O)c1ccccc1C (mixture of isomers)	·	·	·	·	-7.8	·

High-throughput results (PubChem)
